According to ChEMBL document CHEMBL1961873, “Compounds: GSK PKIS; Assays: Nanosyn kinase panel” (2012):

What was measured:
[1] = biological target: Serine/threonine-protein kinase 26 (Homo sapiens) (UniProt Q9P289); conditions: at 1 µM;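 note: mean inhibition of MST4 kinase activity, reported from the GSK PKIS inhibitor-set screening panel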
[2] = biological target: Serine/threonine-protein kinase PAK 1 (Homo sapiens) (UniProt Q13153); conditions: at 0.1 µM
[3] = biological target: Serine/threonine-protein kinase PAK 1 (Homo sapiens) (UniProt Q13153); conditions: at 1 µM
[4] = biological target: Serine/threonine-protein kinase PAK 2 (Homo sapiens) (UniProt Q13177); conditions: at 0.1 µM
[5] = biological target: Serine/threonine-protein kinase PAK 2 (Homo sapiens) (UniProt Q13177); conditions: at 1 µM
[6] = biological target: Serine/threonine-protein kinase PAK 3 (Homo sapiens) (UniProt O75914); conditions: at 0.1 µM
[7] = biological target: Serine/threonine-protein kinase PAK 3 (Homo sapiens) (UniProt O75914); conditions: at 1 µM
[8] = biological target: Serine/threonine-protein kinase PAK 5 (Homo sapiens) (UniProt Q9P286); conditions: at 0.1 µM
[9] = biological target: Serine/threonine-protein kinase PAK 5 (Homo sapiens) (UniProt Q9P286); conditions: at 1 µM
[10] = biological target: Serine/threonine-protein kinase PAK 6 (Homo sapiens) (UniProt Q9NQU5); conditions: at 0.1 µM;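 note: mean PAK6 inhibition reported from the GSK PKIS screen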
Serine/threonine-protein kinase PAK 6 (Homo sapiens), sequence (Q9NQU5 whole entry, looked up): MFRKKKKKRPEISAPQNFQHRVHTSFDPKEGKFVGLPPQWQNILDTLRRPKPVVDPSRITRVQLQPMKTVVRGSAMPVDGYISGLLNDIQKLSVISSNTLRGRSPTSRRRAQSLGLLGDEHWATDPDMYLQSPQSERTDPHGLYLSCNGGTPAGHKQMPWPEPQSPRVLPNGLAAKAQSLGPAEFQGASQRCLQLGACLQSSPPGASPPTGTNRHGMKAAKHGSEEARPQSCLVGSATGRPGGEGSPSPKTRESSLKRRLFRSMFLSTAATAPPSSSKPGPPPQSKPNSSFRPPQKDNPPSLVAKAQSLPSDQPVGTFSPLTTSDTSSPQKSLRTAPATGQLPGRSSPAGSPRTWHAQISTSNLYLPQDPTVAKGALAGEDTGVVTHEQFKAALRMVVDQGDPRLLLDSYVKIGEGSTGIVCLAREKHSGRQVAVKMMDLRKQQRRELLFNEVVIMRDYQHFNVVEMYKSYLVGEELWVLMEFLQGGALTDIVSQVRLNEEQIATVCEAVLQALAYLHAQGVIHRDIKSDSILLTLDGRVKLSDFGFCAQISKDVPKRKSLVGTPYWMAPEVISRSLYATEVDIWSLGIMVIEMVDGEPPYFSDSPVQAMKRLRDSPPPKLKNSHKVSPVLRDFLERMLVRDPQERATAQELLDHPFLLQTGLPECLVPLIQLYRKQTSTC

Serine/threonine-protein kinase PAK 2 (Homo sapiens), sequence (Q13177 whole entry): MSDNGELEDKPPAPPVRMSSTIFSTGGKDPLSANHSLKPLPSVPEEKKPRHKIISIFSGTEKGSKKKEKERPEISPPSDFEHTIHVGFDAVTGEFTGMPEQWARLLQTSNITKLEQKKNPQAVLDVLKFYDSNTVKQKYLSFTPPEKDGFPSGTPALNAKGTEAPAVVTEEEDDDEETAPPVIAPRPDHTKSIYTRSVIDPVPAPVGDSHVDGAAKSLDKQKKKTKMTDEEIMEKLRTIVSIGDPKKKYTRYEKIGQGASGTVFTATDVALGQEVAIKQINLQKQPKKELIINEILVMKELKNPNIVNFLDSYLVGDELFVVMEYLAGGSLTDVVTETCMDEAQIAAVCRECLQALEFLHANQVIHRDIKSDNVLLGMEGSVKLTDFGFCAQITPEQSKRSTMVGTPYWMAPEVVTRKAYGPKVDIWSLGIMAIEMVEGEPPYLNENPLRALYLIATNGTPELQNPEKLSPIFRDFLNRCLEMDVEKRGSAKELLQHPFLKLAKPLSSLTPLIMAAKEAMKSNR
Serine/threonine-protein kinase PAK 3 (Homo sapiens), sequence (O75914 whole entry, looked up): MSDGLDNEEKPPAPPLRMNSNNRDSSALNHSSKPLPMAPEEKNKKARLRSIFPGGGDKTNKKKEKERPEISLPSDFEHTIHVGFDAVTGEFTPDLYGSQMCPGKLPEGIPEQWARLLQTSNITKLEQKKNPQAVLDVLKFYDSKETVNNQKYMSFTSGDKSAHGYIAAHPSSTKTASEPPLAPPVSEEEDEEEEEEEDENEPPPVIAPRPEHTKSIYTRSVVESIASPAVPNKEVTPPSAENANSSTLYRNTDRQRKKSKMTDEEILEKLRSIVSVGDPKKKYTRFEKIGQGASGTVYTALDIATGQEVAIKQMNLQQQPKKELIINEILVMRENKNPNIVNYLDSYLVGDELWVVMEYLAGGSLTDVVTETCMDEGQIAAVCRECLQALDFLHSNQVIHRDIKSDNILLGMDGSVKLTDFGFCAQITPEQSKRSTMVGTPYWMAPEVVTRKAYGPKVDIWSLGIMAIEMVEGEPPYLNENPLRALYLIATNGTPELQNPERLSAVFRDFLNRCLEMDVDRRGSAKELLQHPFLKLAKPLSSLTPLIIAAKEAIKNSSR
Serine/threonine-protein kinase PAK 5 (Homo sapiens), sequence (Q9P286 whole entry, looked up): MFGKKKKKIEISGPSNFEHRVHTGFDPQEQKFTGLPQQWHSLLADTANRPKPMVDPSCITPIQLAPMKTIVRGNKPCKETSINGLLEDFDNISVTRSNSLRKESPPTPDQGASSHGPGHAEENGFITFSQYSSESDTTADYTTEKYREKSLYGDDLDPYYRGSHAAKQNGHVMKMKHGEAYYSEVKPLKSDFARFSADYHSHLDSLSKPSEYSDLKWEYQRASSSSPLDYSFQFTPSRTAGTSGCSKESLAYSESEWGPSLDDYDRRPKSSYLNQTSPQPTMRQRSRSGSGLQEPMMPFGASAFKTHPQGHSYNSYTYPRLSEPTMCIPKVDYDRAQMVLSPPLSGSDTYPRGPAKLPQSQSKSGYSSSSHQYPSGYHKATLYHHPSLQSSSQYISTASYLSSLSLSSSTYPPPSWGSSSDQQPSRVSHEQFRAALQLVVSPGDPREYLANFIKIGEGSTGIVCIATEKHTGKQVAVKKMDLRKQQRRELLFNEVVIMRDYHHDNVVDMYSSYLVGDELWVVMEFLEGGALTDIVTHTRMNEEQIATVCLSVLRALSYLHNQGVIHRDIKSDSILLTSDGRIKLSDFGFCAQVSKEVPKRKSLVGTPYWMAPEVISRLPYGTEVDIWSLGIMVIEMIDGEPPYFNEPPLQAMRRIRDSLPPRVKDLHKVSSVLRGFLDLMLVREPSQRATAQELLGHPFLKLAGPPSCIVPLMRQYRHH
Serine/threonine-protein kinase PAK 1 (Homo sapiens), sequence (Q13153 whole entry): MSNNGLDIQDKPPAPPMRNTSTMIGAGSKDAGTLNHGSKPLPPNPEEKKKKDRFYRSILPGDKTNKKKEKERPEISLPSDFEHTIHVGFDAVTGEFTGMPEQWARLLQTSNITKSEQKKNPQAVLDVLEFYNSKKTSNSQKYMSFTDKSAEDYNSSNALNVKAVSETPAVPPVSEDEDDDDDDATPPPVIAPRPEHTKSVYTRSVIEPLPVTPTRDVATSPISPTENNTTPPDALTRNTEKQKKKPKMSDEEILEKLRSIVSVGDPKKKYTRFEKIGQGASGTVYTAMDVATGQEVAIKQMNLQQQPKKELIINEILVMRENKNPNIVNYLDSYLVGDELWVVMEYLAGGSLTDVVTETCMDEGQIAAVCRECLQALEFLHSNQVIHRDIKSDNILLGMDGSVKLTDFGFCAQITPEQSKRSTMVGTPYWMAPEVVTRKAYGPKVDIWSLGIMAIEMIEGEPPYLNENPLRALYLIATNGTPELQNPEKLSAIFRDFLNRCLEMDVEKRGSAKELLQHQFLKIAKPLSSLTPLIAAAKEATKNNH
Serine/threonine-protein kinase 26 (Homo sapiens), sequence (Q9P289 2-416 limits assumed): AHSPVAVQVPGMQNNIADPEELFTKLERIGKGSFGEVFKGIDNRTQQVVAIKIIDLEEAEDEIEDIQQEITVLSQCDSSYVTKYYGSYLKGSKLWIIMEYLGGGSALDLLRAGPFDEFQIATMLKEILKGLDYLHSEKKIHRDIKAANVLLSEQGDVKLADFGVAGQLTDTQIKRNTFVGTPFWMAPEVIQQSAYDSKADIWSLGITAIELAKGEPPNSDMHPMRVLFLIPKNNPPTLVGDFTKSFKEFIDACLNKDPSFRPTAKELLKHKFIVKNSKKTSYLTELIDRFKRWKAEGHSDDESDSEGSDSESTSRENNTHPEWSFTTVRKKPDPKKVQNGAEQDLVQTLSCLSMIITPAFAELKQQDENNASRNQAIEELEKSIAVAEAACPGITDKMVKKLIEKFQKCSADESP

| SMILES | inhibition [1] [%] | inhibition [2] [%] | inhibition [3] [%] | inhibition [4] [%] | inhibition [5] [%] | inhibition [6] [%] | inhibition [7] [%] | inhibition [8] [%] | inhibition [9] [%] | inhibition [10] [%] |
| --- | --- | --- | --- | --- | --- | --- | --- | --- | --- | --- |
| Fc1cccc(COc2ccc(Nc3ncnc4sc(-c5ccco5)cc34)cc2Cl)c1 | 3.25 | 5.72 | 4.19 | 1.79 | 1.67 | 5.17 | 3.75 | 2.39 | 4.77 | 1.93 |
| CC1=C(C(=O)Nc2cc(Cl)c3[nH]ncc3c2)C(c2ccc(C(F)(F)F)cc2)CC(=O)N1 (stereo not given) | 8.39 | 3.76 | 4.55 | 0.71 | 2.32 | 4.06 | 3.69 | 0.42 | 4.84 | -4.08 |
| CNC(=O)c1cccc(C#Cc2cncnc2Nc2ccc(OCc3cccc(F)c3)c(Cl)c2)c1 | 4.41 | 2.05 | 1.45 | 0.68 | 1.72 | -0.16 | 0.51 | 7.61 | -2.53 | 9.54 |
| CCn1c(-c2nonc2N)nc2c(C#CC(C)(C)O)nc(OC[C@H](N)c3ccccc3)cc21 | 28.1 | 1.29 | 3.91 | 1.1 | 10.9 | 2.18 | 4.83 | 37.3 | 70.9 | 49.4 |
| CCNC(=O)O[C@H]1CN[C@H](C#Cc2cc3ncnc(Nc4ccc(OCc5cccc(F)c5)c(Cl)c4)c3s2)C1 | -0.79 | 1.87 | 8.64 | 1.21 | 1.91 | 3.71 | 3.15 | 5.88 | 2.54 | 8.13 |
| COc1cc2c(cc1Nc1nc(Nc3ccsc3C(N)=O)c3cc[nH]c3n1)N(C(=O)CN(C)C)CCC2(C)C | 0.56 | 8.7 | 7.09 | 2.44 | 3.48 | 5.68 | 5.85 | -2.38 | -3.07 | -6.17 |
| Cc1cccc2c1NC(=O)/C2=N\Nc1ccc(S(N)(=O)=O)cc1 | -4.46 | 7.85 | 5.96 | 2.44 | 1.43 | 3.43 | 3.88 | 11.2 | 2.81 | 3.7 |
| COc1ccc2c(-c3ccnc(Nc4cccc(OC(F)(F)F)c4)n3)cnn2n1 | -3.1 | 8.76 | 7.47 | 4.37 | 2.6 | 5.69 | 5.05 | 8.06 | 5.84 | 5.76 |
| CCn1cc(-c2ccnc3[nH]ccc23)c(-c2cccc(NC(=O)Nc3ccc(OCc4ccccc4)cc3)c2)n1 | -5.19 | 0.97 | 0.73 | -0.8 | -0.35 | 1.3 | 1.28 | -1.74 | -3.66 | 5.15 |
| CN(C)CCOc1ccc(-c2nc(-c3ccncc3)c(-c3ccc4c(c3)CC/C4=N\O)[nH]2)cc1 | -0.6 | 4.61 | 9.24 | 2.66 | 2.42 | 3.85 | 4.82 | 7.4 | 7.07 | -7.61 |
| N#Cc1c(NC(=O)c2ccc(F)cc2)sc2c1CCCC2 | 2.43 | -0.82 | 3.8 | 0.64 | 0.15 | 1.5 | 1.26 | -0.93 | -0.51 | -7.52 |
| COc1cccc(-n2ncc3c(N/N=C/c4ccc(F)cc4)ncnc32)c1 | -2.12 | 4.83 | 7.12 | 2.32 | 2.24 | 4.66 | 4.91 | 9.72 | 5.66 | 3.88 |
| CC(=O)Nc1cccc(C#Cc2cncnc2Nc2ccc(OCc3cccc(F)c3)c(Cl)c2)c1 | -0.92 | 3.48 | 6.05 | 2.19 | 1.41 | 2.92 | 3.79 | -5.54 | 1.62 | 2.97 |
| CS(=O)(=O)CCNCc1coc(-c2ccc3ncnc(Nc4ccc(OCc5ccccc5)cc4)c3c2)c1 | 2.64 | 2.37 | 4.92 | 0.82 | 0.14 | 3.37 | 3.31 | 3.59 | 3.38 | -4 |
| CC(C)COC(=O)c1ccc2c(c1)/C(=C/Nc1ccc(S(N)(=O)=O)cc1)C(=O)N2 | 10.7 | -0.34 | 1.52 | -2.84 | 0.1 | -2.65 | -0.22 | -0.7 | 5.79 | 11.9 |
| COc1ccc(-c2oc3ncnc(N)c3c2-c2ccc(NC(=O)Nc3cc(C(F)(F)F)ccc3F)cc2)cc1 | 0.01 | 6.65 | 5.48 | 3.2 | 3.66 | 4.72 | 4.39 | 16.8 | 0.17 | 2.23 |
| COc1cc(Nc2nccc(Nc3ccc4c(C)n[nH]c4c3)n2)cc(OC)c1OC | 3 | 2.19 | 7.51 | 0.97 | 3.21 | 2.53 | 5.23 | 1.57 | 15.3 | -4.29 |

| SMILES | inhibition [1] [%] | inhibition [2] [%] | inhibition [3] [%] | inhibition [4] [%] | inhibition [5] [%] | inhibition [6] [%] | inhibition [7] [%] | inhibition [8] [%] | inhibition [9] [%] | inhibition [10] [%] |
| --- | --- | --- | --- | --- | --- | --- | --- | --- | --- | --- |
| CNC(=O)c1cncc(/C=C/c2ccccc2Cl)c1 | 1.7 | 0.81 | 1.33 | 0.07 | -0.55 | 0.06 | 0.54 | 6.76 | 4.3 | 8.93 |
| Nc1nc(-c2ccc(F)cc2)c(-c2ccc3ncccc3n2)s1 | 9.07 | 6.29 | 6.35 | 1.67 | 2.07 | 5.1 | 5.56 | 2.84 | 4.21 | 1.6 |
| COc1ccc2[nH]c3c4[nH]c5ccc(OC)cc5c4c4c(c3c2c1)C(=O)NC4=O | 14 | 5.41 | 7.72 | 1.43 | 3.51 | 4 | 5.61 | 5.43 | 4.46 | 4.49 |
| NS(=O)(=O)c1ccc(Nc2ncc(-c3ccccc3)o2)cc1 | -2.5 | 4.04 | 7.88 | 2.52 | 1.78 | 4.23 | 5.19 | 8.88 | 9.45 | -1.35 |
| COc1ccc(-c2cc3c(N)ncnc3o2)cc1 | 0.97 | -2.64 | -0.27 | -2.02 | -0.84 | -1.87 | -1.01 | -1.3 | -1.65 | -8.16 |
| O=C(O[C@H]1CN[C@H](C#Cc2cc3ncnc(Nc4ccc(Cc5ccccc5)cc4)c3s2)C1)N1CCOCC1 | -0.68 | 0.1 | 2.79 | 0.85 | 0.99 | 3.06 | 2.95 | 0.53 | 0.17 | -2.8 |
| COc1cccc(-c2c[nH]c3c(N/N=C/c4ccncc4)ncnc23)c1 | 20.3 | 2.35 | 1.11 | 0.94 | 0.74 | 1.83 | 2.84 | 0.46 | 0.73 | 5.9 |
| CC(=O)NCc1cccc(C#Cc2cncnc2Nc2ccc(OCc3cccc(F)c3)c(Cl)c2)c1 | 2.49 | 4.19 | 4.46 | -0.34 | -0.13 | -0.22 | 0.22 | 2.64 | -5.66 | 3.99 |
| N#Cc1c(NC(=O)CN2CCOCC2)sc2c1CCCC2 | -0.59 | 8.81 | 4.43 | 1.25 | 0.76 | 3.48 | 4.91 | 2.38 | 3.24 | 0.72 |
| COc1cc(/C=N/Nc2ncnc3[nH]ncc23)ccc1O | 5.4 | 1.82 | 6.64 | 2.22 | 1.35 | 4.08 | 4.44 | 10.5 | 11.8 | -5.57 |
| c1cc(-c2cnn3nc(N4CCOCC4)ccc23)nc(NC2CC2)n1 | -4.91 | -0.13 | 5.07 | 3.69 | 3.04 | 4.26 | 4.93 | 6.57 | 1.19 | 4.42 |
| CCc1nn2ncccc2c1-c1ccnc(NC2CC2)n1 | 1.56 | 3.36 | 4.68 | 1.85 | 1.62 | 3.09 | 3.37 | -2.62 | 0.37 | -9.47 |
| NS(=O)(=O)c1ccc(N/N=C2\C(=O)Nc3ccc4ncccc4c32)cc1 | 72.5 | 5.44 | 7.55 | 1.04 | 3.9 | 2.76 | 3.77 | -1.93 | 3.21 | -4.05 |
| CCN1CCC(CC(=O)Nc2n[nH]c3nnc(-c4cccc(F)c4F)cc23)CC1 | 1.9 | 3.95 | 4.17 | 2.09 | 0.33 | 3.91 | 1.02 | 2 | 0.92 | 4.45 |
| Nc1ncc(-c2cccc(S(N)(=O)=O)c2)c2scc(-c3ccc(F)c(Cl)c3)c12 | 2.44 | 3.95 | 5.65 | 3.24 | 1.78 | 5.21 | 3.51 | 4.11 | 3.74 | -2.3 |
| Fc1ccc(-c2nn3ncccc3c2-c2ccnc(Nc3ccc4c(c3)OCCO4)n2)cc1 | 7.97 | 5.7 | 9.76 | 1.46 | 2.5 | 4.83 | 4.47 | -1.83 | -2.83 | -0.14 |
